Our source for the log2 fold change values is the supplement of paper PMC10849652.

Targets with a hit are over-represented here; the source holds about 7,900 in all. About 0.6% of all pairs of compound and target were hits. A number with no mark means an inactive call.

UniProt Q99439, sequence (Q99439 whole entry, looked up): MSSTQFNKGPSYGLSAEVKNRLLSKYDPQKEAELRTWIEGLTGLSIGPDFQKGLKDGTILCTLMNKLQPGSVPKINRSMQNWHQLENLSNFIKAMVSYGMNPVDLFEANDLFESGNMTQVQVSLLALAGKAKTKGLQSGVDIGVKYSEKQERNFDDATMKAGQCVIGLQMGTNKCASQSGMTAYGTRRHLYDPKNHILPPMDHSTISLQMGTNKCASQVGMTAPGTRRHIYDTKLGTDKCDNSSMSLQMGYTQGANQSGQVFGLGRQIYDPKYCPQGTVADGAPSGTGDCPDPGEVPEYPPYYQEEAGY
UniProt P14635, sequence (P14635 whole entry, looked up): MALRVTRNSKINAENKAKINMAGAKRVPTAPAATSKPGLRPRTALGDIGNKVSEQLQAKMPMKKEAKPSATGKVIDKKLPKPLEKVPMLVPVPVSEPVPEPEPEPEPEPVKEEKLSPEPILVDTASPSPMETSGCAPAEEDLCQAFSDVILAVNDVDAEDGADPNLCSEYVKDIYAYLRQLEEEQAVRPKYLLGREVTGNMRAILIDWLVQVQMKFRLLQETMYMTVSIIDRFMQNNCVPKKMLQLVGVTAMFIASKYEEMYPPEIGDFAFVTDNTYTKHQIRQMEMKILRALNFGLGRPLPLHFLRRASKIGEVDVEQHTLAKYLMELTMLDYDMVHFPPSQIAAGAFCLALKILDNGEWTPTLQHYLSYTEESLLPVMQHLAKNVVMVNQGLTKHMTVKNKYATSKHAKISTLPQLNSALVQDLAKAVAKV
UniProt Q96RR4, sequence (Q96RR4 whole entry, looked up): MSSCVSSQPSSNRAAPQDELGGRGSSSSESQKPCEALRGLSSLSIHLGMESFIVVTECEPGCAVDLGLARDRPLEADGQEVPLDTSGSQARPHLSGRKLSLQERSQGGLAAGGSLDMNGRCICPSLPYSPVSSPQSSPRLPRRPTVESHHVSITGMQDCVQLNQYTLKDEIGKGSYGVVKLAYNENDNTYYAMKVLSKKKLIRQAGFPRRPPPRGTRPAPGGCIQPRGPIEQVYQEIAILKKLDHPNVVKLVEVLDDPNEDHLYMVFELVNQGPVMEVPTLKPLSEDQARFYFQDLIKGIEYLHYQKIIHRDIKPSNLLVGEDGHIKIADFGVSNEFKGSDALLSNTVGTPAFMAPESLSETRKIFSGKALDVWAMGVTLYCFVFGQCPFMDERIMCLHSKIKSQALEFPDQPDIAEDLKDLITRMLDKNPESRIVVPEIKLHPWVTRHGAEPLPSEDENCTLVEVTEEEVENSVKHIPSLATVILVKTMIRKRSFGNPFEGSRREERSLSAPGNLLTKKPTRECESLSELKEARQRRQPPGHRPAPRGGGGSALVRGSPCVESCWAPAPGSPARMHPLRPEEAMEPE
UniProt Q96CF2, sequence (Q96CF2 whole entry, looked up): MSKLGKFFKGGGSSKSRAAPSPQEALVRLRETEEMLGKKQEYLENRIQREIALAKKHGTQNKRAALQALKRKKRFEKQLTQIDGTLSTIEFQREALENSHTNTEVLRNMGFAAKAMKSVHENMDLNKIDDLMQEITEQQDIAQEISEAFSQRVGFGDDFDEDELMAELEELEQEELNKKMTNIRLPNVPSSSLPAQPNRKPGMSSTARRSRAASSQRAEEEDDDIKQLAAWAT
UniProt P45973, sequence (P45973 whole entry, looked up): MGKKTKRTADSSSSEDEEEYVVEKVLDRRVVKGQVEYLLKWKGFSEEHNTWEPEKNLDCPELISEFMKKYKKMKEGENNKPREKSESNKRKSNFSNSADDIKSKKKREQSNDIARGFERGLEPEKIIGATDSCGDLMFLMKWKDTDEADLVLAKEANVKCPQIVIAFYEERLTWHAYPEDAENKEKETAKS
UniProt Q13137, sequence (Q13137 whole entry, looked up): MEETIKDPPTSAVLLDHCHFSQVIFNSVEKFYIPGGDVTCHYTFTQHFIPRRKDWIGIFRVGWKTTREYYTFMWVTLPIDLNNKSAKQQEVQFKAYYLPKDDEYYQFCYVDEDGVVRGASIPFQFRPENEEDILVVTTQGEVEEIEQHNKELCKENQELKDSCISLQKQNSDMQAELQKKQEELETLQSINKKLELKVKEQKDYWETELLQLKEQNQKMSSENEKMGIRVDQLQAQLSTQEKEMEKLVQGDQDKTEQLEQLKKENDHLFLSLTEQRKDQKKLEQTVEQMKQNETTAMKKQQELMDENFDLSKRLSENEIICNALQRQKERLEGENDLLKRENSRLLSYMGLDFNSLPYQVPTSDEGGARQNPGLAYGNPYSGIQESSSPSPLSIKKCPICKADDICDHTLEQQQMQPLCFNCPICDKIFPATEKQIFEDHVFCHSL
UniProt O95628, sequence (O95628 whole entry, looked up): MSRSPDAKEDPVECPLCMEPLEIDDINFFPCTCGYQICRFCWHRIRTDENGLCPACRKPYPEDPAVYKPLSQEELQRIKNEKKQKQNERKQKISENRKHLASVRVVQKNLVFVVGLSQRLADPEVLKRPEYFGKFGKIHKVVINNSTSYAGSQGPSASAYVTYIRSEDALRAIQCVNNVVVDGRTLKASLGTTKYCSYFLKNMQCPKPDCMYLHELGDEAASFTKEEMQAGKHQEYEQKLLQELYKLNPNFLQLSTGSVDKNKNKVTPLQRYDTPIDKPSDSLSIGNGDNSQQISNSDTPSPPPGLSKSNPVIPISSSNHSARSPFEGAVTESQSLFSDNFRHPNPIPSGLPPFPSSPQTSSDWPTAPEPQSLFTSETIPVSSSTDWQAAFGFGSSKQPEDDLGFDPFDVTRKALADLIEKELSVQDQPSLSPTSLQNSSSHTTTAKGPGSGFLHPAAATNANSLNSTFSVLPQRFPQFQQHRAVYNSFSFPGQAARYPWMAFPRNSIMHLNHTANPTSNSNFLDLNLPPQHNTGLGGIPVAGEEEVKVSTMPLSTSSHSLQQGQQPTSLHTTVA
UniProt P41240, sequence (P41240 whole entry, looked up): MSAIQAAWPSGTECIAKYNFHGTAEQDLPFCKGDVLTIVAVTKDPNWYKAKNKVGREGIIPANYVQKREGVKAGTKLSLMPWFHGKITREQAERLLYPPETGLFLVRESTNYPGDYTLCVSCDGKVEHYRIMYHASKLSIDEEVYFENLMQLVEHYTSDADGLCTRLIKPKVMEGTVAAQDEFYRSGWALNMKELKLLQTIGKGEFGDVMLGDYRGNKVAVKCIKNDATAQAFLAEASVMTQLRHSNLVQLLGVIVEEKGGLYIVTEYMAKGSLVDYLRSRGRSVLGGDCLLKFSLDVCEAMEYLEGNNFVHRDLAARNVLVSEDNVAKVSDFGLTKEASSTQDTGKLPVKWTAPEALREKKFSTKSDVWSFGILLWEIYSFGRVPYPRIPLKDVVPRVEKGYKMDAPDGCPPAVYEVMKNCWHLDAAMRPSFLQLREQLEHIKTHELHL
UniProt P35520, sequence (P35520 whole entry, looked up): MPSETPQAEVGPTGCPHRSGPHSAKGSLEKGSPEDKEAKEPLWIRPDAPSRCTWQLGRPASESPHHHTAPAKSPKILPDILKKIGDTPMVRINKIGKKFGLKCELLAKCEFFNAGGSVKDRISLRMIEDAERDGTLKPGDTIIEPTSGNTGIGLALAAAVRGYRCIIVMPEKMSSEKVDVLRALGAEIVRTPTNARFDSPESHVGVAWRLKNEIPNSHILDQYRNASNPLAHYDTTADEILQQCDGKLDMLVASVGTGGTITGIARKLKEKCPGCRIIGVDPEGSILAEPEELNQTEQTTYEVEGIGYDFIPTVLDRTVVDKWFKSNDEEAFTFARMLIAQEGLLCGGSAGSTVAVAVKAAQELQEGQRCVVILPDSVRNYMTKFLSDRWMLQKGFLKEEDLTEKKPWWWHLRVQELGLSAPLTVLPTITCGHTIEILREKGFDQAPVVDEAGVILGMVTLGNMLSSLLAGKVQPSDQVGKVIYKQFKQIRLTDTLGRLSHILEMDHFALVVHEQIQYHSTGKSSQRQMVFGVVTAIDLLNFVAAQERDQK
UniProt Q9UNS2, sequence (Q9UNS2 whole entry, looked up): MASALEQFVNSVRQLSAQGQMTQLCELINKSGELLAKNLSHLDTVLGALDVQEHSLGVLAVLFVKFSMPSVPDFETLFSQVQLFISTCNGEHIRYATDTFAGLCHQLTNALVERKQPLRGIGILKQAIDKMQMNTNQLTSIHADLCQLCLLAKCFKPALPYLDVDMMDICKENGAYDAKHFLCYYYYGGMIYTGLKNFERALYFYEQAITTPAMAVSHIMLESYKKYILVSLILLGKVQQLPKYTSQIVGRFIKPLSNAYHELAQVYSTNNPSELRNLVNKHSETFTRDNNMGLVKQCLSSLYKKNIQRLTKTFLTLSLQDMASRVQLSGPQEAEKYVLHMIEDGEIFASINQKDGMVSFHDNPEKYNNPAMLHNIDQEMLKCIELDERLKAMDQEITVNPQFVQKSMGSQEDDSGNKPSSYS
UniProt Q96LT7, sequence (Q96LT7 whole entry, looked up): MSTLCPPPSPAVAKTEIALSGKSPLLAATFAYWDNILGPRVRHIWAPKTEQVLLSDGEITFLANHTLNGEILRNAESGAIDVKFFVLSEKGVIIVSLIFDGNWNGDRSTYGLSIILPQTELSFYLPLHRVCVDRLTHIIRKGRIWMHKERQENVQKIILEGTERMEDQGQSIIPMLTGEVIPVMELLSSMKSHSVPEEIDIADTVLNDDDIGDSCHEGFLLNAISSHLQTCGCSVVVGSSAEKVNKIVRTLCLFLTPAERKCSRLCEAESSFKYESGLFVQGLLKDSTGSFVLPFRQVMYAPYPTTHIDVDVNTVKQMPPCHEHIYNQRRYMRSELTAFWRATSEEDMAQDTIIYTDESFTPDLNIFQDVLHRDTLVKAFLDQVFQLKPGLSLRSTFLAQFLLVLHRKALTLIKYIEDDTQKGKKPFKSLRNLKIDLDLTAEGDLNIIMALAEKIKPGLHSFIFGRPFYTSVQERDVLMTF
UniProt Q8NHZ8, sequence (Q8NHZ8 whole entry, looked up): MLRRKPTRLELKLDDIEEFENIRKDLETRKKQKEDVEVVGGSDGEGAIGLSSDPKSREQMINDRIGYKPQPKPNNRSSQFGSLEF

Compound in the first experiment: COc1cc2nc(-c3cc(F)ccc3O)nc(N[C@@H]3CNC[C@H]3C(C)(C)O)c2cc1OC
The experiment in a line: log2 fold change, soluble protein after heating vs DMSO (PISA); higher = thermal stabilisation; K562 cells, 10 uM, 30 min; active = over 0.2 and 3.5 SD of the protein, either way, in both replicates (recomputed). A digest of the protocol: (§1)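 Aliquots of K562 cells (2×10^6 cells/mL) treated with 10 μM compound for 30 min were heated for 3 min over 48°C-58°C. After pooling and extraction in PBS with 0.5% NP-40 at 4°C, soluble protein from a 21,000xg, 90 min spin was quantified by TMTpro 16plex LC-MS/MS with channel sums equalised. Thermal stability is expressed against control samples, from duplicates, as a log2 fold change.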
CHP1 (UniProt Q99653): the log2 fold change is 0.129.

In the case of CES2 isoform 4 (UniProt O00748), the log2 fold change is -0.044.

For the target CPT2 (UniProt P23786), the log2 fold change is -0.199.

As to CNN2 (UniProt Q99439), the log2 fold change was 0.021.

Turning to CBX5 (UniProt P45973), the log2 fold change was 0.003.

Regarding CNOT4 isoform 6 (UniProt O95628), the log2 fold change was 0.037.

Take CD55 isoform 7 (UniProt P08174): the log2 fold change was 0.012.

Consider CPT1A (UniProt P50416), for which the log2 fold change was 0.308.

For CD81 (UniProt P60033), the log2 fold change is 0.008.

Take CRK (UniProt P46108): the log2 fold change is 0.011.

For CSK (UniProt P41240), the log2 fold change is 0.024.

Consider CELF2 isoform 3 (UniProt O95319), for which the log2 fold change was 0.1.

Take CDK5RAP3 isoform 4 (UniProt Q96JB5): the log2 fold change was 0.075.

With CSNK2A2 (UniProt P19784), the log2 fold change was -0.177.

In the case of CCZ1 (UniProt P86791), the log2 fold change is -0.036.

As to CBR1 (UniProt P16152), the log2 fold change is 0.001.

For CHAMP1 (UniProt Q96JM3), the log2 fold change is 0.025.

Turning to CHMP4C (UniProt Q96CF2), the log2 fold change was 0.064.

As to CBS (UniProt P35520), the log2 fold change was 0.024.

On to COX15 (UniProt Q7KZN9), for which the log2 fold change was -0.012.

CDAN1 (UniProt Q8IWY9): the log2 fold change is -0.044.

In the case of CDC26 (UniProt Q8NHZ8), the log2 fold change is 0.

For COPS3 (UniProt Q9UNS2), the log2 fold change was 0.008.

On to CALCOCO2 isoform 4 (UniProt Q13137), for which the log2 fold change was 0.018.

For CASP10 isoform 4 (UniProt Q92851), the log2 fold change is -0.089.

Regarding C9orf72 (UniProt Q96LT7), the log2 fold change was -0.013.

Turning to CSNK2A1 (UniProt P68400), the log2 fold change was -0.167.

Take CCNB1 (UniProt P14635): the log2 fold change is 0.015.

With CHCHD1 (UniProt Q96BP2), the log2 fold change is -0.198.

CERT isoform 3 (UniProt Q9Y5P4): the log2 fold change is -0.201.

On to CCDC9 (UniProt Q9Y3X0), for which the log2 fold change is 0.02.

Take CAMKK2 (UniProt Q96RR4): the log2 fold change was 0.12.

For the target COMT (UniProt P21964), the log2 fold change is 0.15.

In the case of CCNK isoform 4 (UniProt O75909), the log2 fold change is -0.021.

Regarding CDC42BPA isoform 6 (UniProt Q5VT25), the log2 fold change is -1.1 (active).

Regarding C9orf64 (UniProt Q5T6V5), the log2 fold change was -0.079.

Compound in another experiment: COc1cc2ncnc(Nc3ccc(F)c(Cl)c3)c2cc1OCCCN1CCOCC1 [gefitinib]
Described as above. A digest of the protocol: as §1
For the target CHP1 (UniProt Q99653), the log2 fold change was 0.026.

Turning to CES2 isoform 4 (UniProt O00748), the log2 fold change was 0.03.

Consider CPT2 (UniProt P23786), for which the log2 fold change is 0.343.

For the target CNN2 (UniProt Q99439), the log2 fold change was 0.012.

Turning to CBX5 (UniProt P45973), the log2 fold change is 0.024.

Turning to CNOT4 isoform 6 (UniProt O95628), the log2 fold change was -0.007.

Turning to CD55 isoform 7 (UniProt P08174), the log2 fold change was 0.104.

Take CPT1A (UniProt P50416): the log2 fold change is 0.028.

For CD81 (UniProt P60033), the log2 fold change is 0.043.

Regarding CRK (UniProt P46108), the log2 fold change was -0.006.

CSK (UniProt P41240): the log2 fold change is 0.024.

With CELF2 isoform 3 (UniProt O95319), the log2 fold change is -0.027.

Consider CDK5RAP3 isoform 4 (UniProt Q96JB5), for which the log2 fold change was 0.024.

In the case of CSNK2A2 (UniProt P19784), the log2 fold change was -0.031.

With CCZ1 (UniProt P86791), the log2 fold change was 0.013.

In the case of CBR1 (UniProt P16152), the log2 fold change was -0.004.

As for CHAMP1 (UniProt Q96JM3), the log2 fold change is 0.029.

CHMP4C (UniProt Q96CF2): the log2 fold change is -0.014.

For the target CBS (UniProt P35520), the log2 fold change is 0.007.

For COX15 (UniProt Q7KZN9), the log2 fold change is -0.001.

On to CDAN1 (UniProt Q8IWY9), for which the log2 fold change was -0.034.

For CDC26 (UniProt Q8NHZ8), the log2 fold change was 0.003.

COPS3 (UniProt Q9UNS2): the log2 fold change was -0.031.

For CALCOCO2 isoform 4 (UniProt Q13137), the log2 fold change is -0.07.

For CASP10 isoform 4 (UniProt Q92851), the log2 fold change is -0.036.

C9orf72 (UniProt Q96LT7): the log2 fold change was -0.034.

In the case of CSNK2A1 (UniProt P68400), the log2 fold change was -0.023.

CCNB1 (UniProt P14635): the log2 fold change is -0.009.

Regarding CHCHD1 (UniProt Q96BP2), the log2 fold change was -0.042.

On to CERT isoform 3 (UniProt Q9Y5P4), for which the log2 fold change is 0.157.

For CCDC9 (UniProt Q9Y3X0), the log2 fold change was -0.078.

With CAMKK2 (UniProt Q96RR4), the log2 fold change was 0.019.

For the target COMT (UniProt P21964), the log2 fold change is 0.043.

Regarding CCNK isoform 4 (UniProt O75909), the log2 fold change was -0.014.

Turning to CDC42BPA isoform 6 (UniProt Q5VT25), the log2 fold change was -0.096.

For C9orf64 (UniProt Q5T6V5), the log2 fold change is -0.062.
